Screens from PubChem BioAssay.
Pf growth 48h – inhibits P. falciparum growth in the first generation, 48 h; P. falciparum luciferase growth in erythrocytes, 48 h; Potency, µM (top dose mostly 28.7 µM), hits mostly inhibitors; hit rate 5.9% among 310,000
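Compounds are pin-transferred into medium, infected erythrocytes (2% hematocrit, 0.1% parasitemia final) are added, and plates sit one parasite generation at 37 C in 5% CO2. Detection reagent is then added and luminescence measured.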
Pf growth 96h – P. falciparum growth inhibition at 96 hours; P. falciparum luciferase reporter growth, 96 h; Potency, µM (top dose mostly 28.7 µM), most hits filed as inhibitors; hit rate 6.9% among 320,000; AID 504834
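Parasite growth measured via integrated firefly luciferase reporter in P. falciparum. Infected erythrocytes at 2% hematocrit, 0.05% parasitemia final were treated 96 hours at 37 C under 5% CO2, and luminescence was read.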
Sm TGR block – blocks Schistosoma mansoni thioredoxin glutathione reductase; Q962Y6; purified TGR, DTNB reduction, TNB absorbance 405 nm; Potency, µM (doses to about 114 µM), hits mostly inhibitors; hit rate 3% among 360,000; also: nearly all actives have a fitted effect of over 60% in size
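TGR 20 nM + NADPH 100 uM (dispensed conc.), cpd preinc 15 min RT; start with NADPH (500 uM addition) then DTNB (15 mM addition). Kinetic TNB absorbance, 405 nm filter. Four-parameter Hill fit across titration.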
NS1 inh – inhibitors of influenza NS1 protein function | AID 2326 | Potency, µM (series often up to 46.1 µM) | hit rate 0.4% among 270,000; calls by dose curve; also: actives are rising curves; nearly all actives have a fitted effect of over 50% in size
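Growth recovery, yeast-based: influenza A NS1 expressed in S. cerevisiae causes slow growth, and suppressors are detected by OD600. The parent strain without NS1 is used as positive control.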
Shiga inhibitor – inhibitors of Shiga toxin in Vero cells; Vero cells, Shiga toxin protein synthesis inhibition reporter; inhibition, % at 38.7 µM; hit rate 9.2% among 290,000; in the data active = inhibition mostly above about 28%, no sharp cut-off; inactive = mostly below about 43%
CHX counter – affects cycloheximide protein synthesis inhibition readout, counter-screen | cell reporter, cycloheximide protein synthesis inhibition counterscreen | max response, % | hit rate 12% among 300,000 | AID 2314; in the data active = max response mostly above about 13%, no sharp cut-off; inactive = mostly below about 14%; also: read at 38.3 µM for the half of the compounds with a filed dose
Hits are given with their value. Rows were chosen to be rich in hits. Some 21% of all compounds tested hit in one or more screens of this group. Unless noted, calls follow the shape of the dose curve; as a rule, active = well fitted curve in the direction sought with a large enough effect; inconclusive = small, poorly fitted or top-dose-only effect, or another doubt; inactive = no such curve, though single readings can be large; an effect the other way counts as inactive or inconclusive.

Results for CCOC(=O)c1c(C)[nH]c(C(=O)COC(=O)C2(C)CC2(Cl)Cl)c1C (centres undefined) ?
Pf growth 96h: inactive; Sm TGR block: inactive; NS1 inh: inactive; Shiga inhibitor: inactive; CHX counter: 53

Results for CCCCOc1ccc(C(=O)Nc2cccc(-n3cnnn3)c2)cc1OC ?
Pf growth 48h: inconclusive; Pf growth 96h: 9.28µM; Sm TGR block: inactive; NS1 inh: inactive; Shiga inhibitor: inactive; CHX counter: inactive

What do the screens show for `CCOC(=O)c1ccc(NC(=S)NNC(=O)C2(C)CC2(Cl)Cl)cc1` (centres undefined)?
Pf growth 48h: inactive; Pf growth 96h: inconclusive; Sm TGR block: inactive; NS1 inh: inactive; Shiga inhibitor: active; CHX counter: inactive

What do the screens show for `O=c1c2ccccc2n2c(-c3ccc(Cl)cc3)nnc2n1CCc1ccccc1`?
Sm TGR block: inactive

How did O=C1OC2(c3ccccc31)c1cc(I)c(O)c(I)c1Oc1c2cc(I)c(O)c1I do in these assays?
Pf growth 48h: 13.1µM; Pf growth 96h: 8.28µM; Sm TGR block: 0.891µM; Shiga inhibitor: inactive; CHX counter: inactive

What do the screens show for `OCC1(Cc2ccc(F)cc2)CCCN(CCCC(F)(F)F)C1` (centres undefined)?
Pf growth 48h: inconclusive; Pf growth 96h: inactive; Sm TGR block: inactive; NS1 inh: inactive; Shiga inhibitor: inactive; CHX counter: inactive

How did CC(/C=C/c1ccco1)=N\NC(=O)COc1ccc(C)c(C)c1 do in these assays?
Pf growth 48h: inactive; Pf growth 96h: inactive; Sm TGR block: 7.1µM; NS1 inh: inactive; Shiga inhibitor: inactive; CHX counter: inactive

Results for O=C(Cc1ccccc1)NNC(=O)Nc1cccc(Cl)c1 ?
Pf growth 48h: inactive; Pf growth 96h: inactive; Sm TGR block: inactive; NS1 inh: inactive; Shiga inhibitor: inactive; CHX counter: inactive

Results for Cc1cc(N/N=C/c2ccc(O)cc2O)nc(-c2ccccc2O)n1 ?
Pf growth 48h: 2.6µM; Pf growth 96h: inconclusive; Sm TGR block: inactive; NS1 inh: inactive; Shiga inhibitor: active; CHX counter: 59

Results for CCN(CC)CCC(c1ccc2c(c1)OCO2)c1c(OC)cc(OC)c2c(C)cc(=O)oc12 (centres undefined) ?
Shiga inhibitor: inactive; CHX counter: inactive

How did COc1ccc([C@H]2CC(=O)C=C(c3cccc(F)c3OC)C2)cc1 do in these assays?
Pf growth 48h: inactive; Pf growth 96h: inactive; Sm TGR block: inactive

What do the screens show for `COc1ccc(-c2noc(COc3ccc(C)cc3C)n2)cc1OC`?
Sm TGR block: inactive

Results for COc1ccc(CCNC(=O)C(=O)NCC2OCCN2C(=O)c2ccc(Cl)cc2)cc1 (centres undefined) ?
Pf growth 48h: inconclusive; Pf growth 96h: inactive; Sm TGR block: inactive; NS1 inh: inactive; Shiga inhibitor: inactive; CHX counter: inactive

Results for COc1cc2c(cc1OC)C(c1cc3ccccc3oc1=O)=NC(C)(C)C2 ?
Pf growth 48h: 8.3µM; Pf growth 96h: inactive; Sm TGR block: inactive; NS1 inh: inactive; Shiga inhibitor: inactive; CHX counter: inactive

What do the screens show for `CC(=O)c1cc(C#N)c(N(C)Cc2ccccc2)nc1C`?
Pf growth 48h: inactive; Pf growth 96h: inactive; Sm TGR block: inactive; NS1 inh: inactive; Shiga inhibitor: inactive; CHX counter: inactive

What do the screens show for `Cc1c(NC(=O)COC(=O)c2cc(-c3ccc(-c4ccccc4)cc3)nc3ccccc23)c(=O)n(-c2ccccc2)n1C`?
Pf growth 48h: inactive; Pf growth 96h: inactive; Sm TGR block: inactive; NS1 inh: inactive; Shiga inhibitor: 83.6; CHX counter: 56.8

Results for Cc1nn(-c2ccccc2)c(Cl)c1/C=N\NC(=O)c1cnccn1 ?
Pf growth 48h: inactive; Pf growth 96h: inactive; Sm TGR block: inactive; NS1 inh: inactive; Shiga inhibitor: inactive; CHX counter: inactive

Results for COCCCn1c(-c2ccccc2)nc2ccccc2c1=O ?
Pf growth 48h: inactive; Pf growth 96h: inactive; Sm TGR block: inactive; NS1 inh: inactive; Shiga inhibitor: inactive; CHX counter: inactive

How did COC(=O)/C(=C\Nc1ccc(Oc2ccc(F)cc2F)nc1)NC(=O)c1ccccc1 do in these assays?
Pf growth 48h: inactive; Pf growth 96h: inactive; Sm TGR block: inactive; NS1 inh: inactive; Shiga inhibitor: inactive; CHX counter: inactive

What do the screens show for `CN(C)/C=C1/C=C(c2ccccc2)OC1=O`?
Pf growth 96h: inactive; Sm TGR block: 31.6µM; NS1 inh: inactive; Shiga inhibitor: inactive; CHX counter: inactive
